This is part of a sample that, as a whole, favours compounds with a hit. Of some 83,000 tested, about 20% had one in any assay.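 The endpoint reported here, percent growth, reads 100 for growth as untreated, 0 for no net growth and -100 for all cells dead.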 Unmarked numbers belong to inactive results. Active and inactive are the calls of the source. How the source made its calls: active means growth percent below 10; inactive means the rest.
What follows are molecules tested on MDA-MB-468 breast (assay: NCI-60 one-dose screen, 48 h (100 = growth as untreated, 0 = no growth, -100 = all killed)). Details: 10 µM unless noted.

`Cc1ccc(S(=O)(=O)N2CCCC2CO)cc1` (centres undefined) was tested. Which growth did it give?
Its growth is 86.3%.

`C=C1C(=O)O[C@H]2[C@H]1CC/C(CNC(=O)/C1=C/CC[C@@]3(C)O[C@H]3[C@H]3OC(=O)C(=C)[C@@H]3CC1)=C\CC[C@@]1(C)O[C@@H]21` was tested. Which growth did it give?
The growth was 42.9%.

With `O=C(O)C1C(c2ccccc2)c2ccccc2C(O)C1CO` (centres undefined) as the molecule, how does the growth read?
The growth was 117%.

`CC(C)CSc1nc(N)nc2c1ncn2C1OC(CO)C(O)C1O` (centres undefined) was tested. Which growth did it give?
Its growth is 96.5%.

With `CCOc1c(OC)cc2c(c1O)C(=O)N[C@@H]1[C@@H](O)[C@@H](O)[C@H](O)C[C@@H]21` as the molecule, how does the growth read?
The growth was 94.9%.

How did the growth turn out when `COc1ccc2c(c1)Nc1ccccc1S2` was run?
The growth was 104%.

Which growth does the source give for `Clc1ccc(-c2cc(-c3ccccc3)nc(N3CCN(CCCNc4ccnc5cc(Cl)ccc45)CC3)n2)cc1` here?
The growth was -34% (active).

`CC(C)(C)c1cc(/C=N/NC(=O)c2ccccc2NC(=O)c2cccs2)c(O)c(C(C)(C)C)c1` was tested. Which growth did it give?
The growth was 25.3%.

Which growth does the source give for `COc1ccc(/C=C/C(=O)NCC(C)O)cc1` (centres undefined) here?
Its growth is 94.2%.

`Fc1ccc(-c2cn3c(-c4c[nH]c5ccc(Br)cc45)csc3n2)cc1` was tested. Which growth did it give?
The growth was 74.9%.

With `CCn1c(Sc2nnc(NC(=O)CCN3CCCC3)s2)nc2c1c(=O)n(C)c(=O)n2C` as the molecule, how does the growth read?
The growth was 101%.

`COc1ccc(-c2cn(-c3ccc(Cl)cc3)c(SCC(=O)c3ccc([N+](=O)[O-])cc3)n2)cc1` was tested. Which growth did it give?
Its growth is 71.2%.

For `O=C(CSc1nc(-c2ccccc2)cc(=O)[nH]1)Nc1nc(-c2ccccc2)cs1`, which growth is on record?
The growth was 96.6%.

`CCN(CC)Cc1cc(Nc2c3ccccc3nc3cc(Cl)ccc23)ccc1O` was tested. Which growth did it give?
The growth was -72.4% (active).

Reference: PubChem BioAssay (NCI)
